# Tests used:
# Test in all cases: PBM binding z-score (relative to random genomic background probes); higher = stronger binding; sequences stand for … in GC…GCGATTGACAGCGTAGAATGAAGG
# [1] = test system: RARb homodimer (NR concentration 270 nM)
# Method in brief: (§1)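 Ligand-free nuclear receptor dimers were bound for 1 h to custom Agilent 4×180K protein-binding microarrays. Detection used antibodies against each partner (one per run). Binding z-scores rest on regression-normalized fluorescence, with random background probes as the reference.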
# [2] = test system: RARg:RXRa (NR concentration 270 nM, RXRa partner concentration 90 nM)
# Method in brief: as §1
# [3] = test system: RARg homodimer (NR concentration 270 nM)
# Method in brief: as §1
# [4] = test system: RXRa DBDmut IVT, anti-RXR (DBD mutation: RXRa K156A/R161A, NR concentration 90 nM)
# Method in brief: as §1
# [5] = test system: RXRa homodimer (NR concentration 180 nM)
# Method in brief: as §1
# [6] = test system: THRa:RXRa (NR concentration 90 nM, RXRa partner concentration 90 nM)
# Method in brief: as §1
# [7] = test system: THRa homodimer (NR concentration 90 nM)
# Method in brief: as §1
# [8] = test system: VDR homodimer (NR concentration 270 nM)
# Method in brief: as §1
Sequence,PBM binding z-score [1],PBM binding z-score [2],PBM binding z-score [3],PBM binding z-score [4],PBM binding z-score [5],PBM binding z-score [6],PBM binding z-score [7],PBM binding z-score [8]
GCGTCTGGGGCATCAGCAGGTTACCATAACTTAA,0.953,0.859,0.544,0.254,0.243,1.06,-0.103,-0.379
CCTAGTAGTTGACCATAAGGGCAACCGAAGCTCG,2.08,1.13,0.854,-0.02,0.613,1.81,1.16,0.728
TCGAGTAGGTTAGCGGCATTCAGAATGGCGTCGA,-0.725,-0.482,-0.458,-0.267,0.000996,-0.647,-0.985,-0.691
CCTCAAAGTTCAAGGTAACGTAACAGAAAGCAGC,4.13,5.48,6.39,4.29,4.44,3.32,1.79,3.65
CAAACTAGTTCACGAAAGGTCAAAGTCGAATGAC,5.1,6.68,6.48,3.07,7.49,4.5,1.16,4.41
AGAATGAGGTTACCAAAGATCAAGGAAACGCTTG,0.992,2.37,1.88,1.13,2.85,3.03,0.74,0.375
CGTCGAAGGTCAAGGTCAGTGAAAGAGACTCGAA,5.05,6.76,7.33,2.59,6.08,3.98,2.07,1.98

# Reference: the supplement of paper PMC6555819
